# Where “and” joins values, the source holds several entries; their conditions need not be identical. Identical values can stand only once. Calls of active or inactive are those of the source. How the source made its calls: active means hit-call score of the fitted dose curve at least 0.9, where 1 is the maximum; inactive means score below 0.9.
# Read-out: Tumor necrosis factor (Homo sapiens) (UniProt P01375)
# Experiment: BSK_LPS_TNFa: BioMAP Diversity Plus: LPS Assay for Tumour Necrosis Factor alpha (TNFa) Biomarker Activity (AID 2283085);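 on AC50: TNFa protein level quantified by ELISA in the co-culture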
# Conditions: primary human HUVEC with PBMC; actives raise or lower the signal
# Summary of the method: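 Human umbilical vein endothelial cells co-cultured with PBMC were exposed to test chemical and TNFa measured by ELISA 24 h after dosing. Bidirectional curve fitting was done relative to DMSO as negative control and baseline.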
# Chain of Tumor necrosis factor (Homo sapiens) (P01375 whole entry, looked up): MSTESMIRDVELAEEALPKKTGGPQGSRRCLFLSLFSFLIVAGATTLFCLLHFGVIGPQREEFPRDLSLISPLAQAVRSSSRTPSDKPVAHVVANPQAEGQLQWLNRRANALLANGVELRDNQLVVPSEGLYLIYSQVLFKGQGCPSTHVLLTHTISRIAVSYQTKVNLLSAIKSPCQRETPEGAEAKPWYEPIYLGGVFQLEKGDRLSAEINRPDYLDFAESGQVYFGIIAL
Structure (SMILES),outcome,AC50
CC(C)CCCCCCOC(=O)C1CCCCC1C(=O)OCCCCCCC(C)C (centres undefined),inactive,
CC(=O)c1ccccc1,inactive,
c1ccc2cc3ccccc3cc2c1,inactive,
CC(C)c1nnc2ccc(-c3ocnc3-c3cc(F)ccc3F)cn12,,148 nM (active)
CCCC(CCC)C(=O)O,inactive,
C[C@@H](Oc1ccc(CNC(=O)c2cccnc2Oc2ccc3c(c2)OCO3)c(F)c1)C(=O)O,,2290 nM (active)
OC[C@H]1O[C@@](CO)(O[C@H]2O[C@H](CO)[C@@H](O)[C@H](O)[C@H]2O)[C@@H](O)[C@@H]1O,inactive,
CCCCCCCCCC,inactive,
COc1cc(C(C)C)c2c(c1)S(=O)(=O)N(COc1cc(=O)n3cccc(OCCN4CCCCC4)c3n1)C2=O,inactive,
S=P(N1CC1)(N1CC1)N1CC1,inactive,
OC(O)(C(F)C(O)(O)C(F)(F)F)C(F)(F)F,,4 µM (active) and 13.3 µM (active)
NCC(F)(F)C(F)(F)C(F)(F)C(F)(F)F,inactive,
c1ccc2c(c1)-c1cccc3c1c-2cc1ccccc13,inactive,
Nc1ccn([C@@H]2O[C@H](CO)[C@@H](O)[C@@H]2O)c(=O)n1,inactive,
CC(C)C(=O)Nc1ccc([N+](=O)[O-])c(C(F)(F)F)c1,inactive,
CCOC(N)=O,inactive,
O=C(O)c1ccc2c(c1)nc(C(=O)NC1CCN(C3CC3)CC1)n2Cc1cc(-c2ccc(Cl)s2)on1,inactive,

# Read-out: Vascular cell adhesion molecule 1 (VCAM1), VCAM1 (gene 7412)
# Experiment: BSK_LPS_VCAM1: BioMAP Diversity Plus: LPS Assay for Vascular cell adhesion molecule 1 (VCAM1) Biomarker Activity (AID 2283086)
# Conditions: primary human HUVEC with PBMC; actives raise or lower the signal
# Summary of the method: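 Human umbilical vein endothelial cells co-cultured with peripheral blood mononuclear cells under LPS stimulation were exposed to test chemical for 24 h. VCAM-1 levels were then measured by ELISA, with bidirectional curve fitting relative to DMSO as negative control and baseline.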
Structure (SMILES),outcome,AC50
CCCCCCCCCCCCCCCCOS(=O)(=O)O,inactive,
O=C(NO)C1(NS(=O)(=O)c2ccc(Oc3ccc(F)cc3)cc2)CCOCC1,inactive,
CC(C)CC(C)O (centres undefined),inactive,
CC(C)CCCCCCOC(=O)C1CCCCC1C(=O)OCCCCCCC(C)C (centres undefined),inactive,
CC(=O)c1ccccc1,inactive,
c1ccc2cc3ccccc3cc2c1,inactive,
Cc1ncc([C@@H](CCCCCCc2ccc3c(n2)NCCC3)CC(=O)O)cn1,inactive,
CC(C)c1nnc2ccc(-c3ocnc3-c3cc(F)ccc3F)cn12,,979 nM (active)
COCc1nnc(-c2ccc[n+]([O-])c2)n1-c1c(Cl)c(Cl)cc2[nH]c(=O)c(=O)[nH]c12,inactive,
O=C(O)c1cccc(C(=O)O)c1,inactive,
CCCC(CCC)C(=O)O,inactive,
C[C@@H](Oc1ccc(CNC(=O)c2cccnc2Oc2ccc3c(c2)OCO3)c(F)c1)C(=O)O,inactive,
OC[C@H]1O[C@@](CO)(O[C@H]2O[C@H](CO)[C@@H](O)[C@H](O)[C@H]2O)[C@@H](O)[C@@H]1O,inactive,
CCCCCCCCCC,inactive,
OCCOCCOCCO,inactive,
c1ccc2ncccc2c1,inactive,
COc1cc(C(C)C)c2c(c1)S(=O)(=O)N(COc1cc(=O)n3cccc(OCCN4CCCCC4)c3n1)C2=O,,6020 nM (active)
S=P(N1CC1)(N1CC1)N1CC1,inactive,
OC(O)(C(F)C(O)(O)C(F)(F)F)C(F)(F)F,inactive,
NCC(F)(F)C(F)(F)C(F)(F)C(F)(F)F,inactive,
c1ccc2c(c1)-c1cccc3c1c-2cc1ccccc13,inactive,
Nc1ccn([C@@H]2O[C@H](CO)[C@@H](O)[C@@H]2O)c(=O)n1,inactive,
CC(C)C(=O)Nc1ccc([N+](=O)[O-])c(C(F)(F)F)c1,inactive,
CCOC(N)=O,inactive,
CC[C@H](C)C(=O)O[C@H]1C[C@H](O)C=C2C=C[C@H](C)[C@H](CC[C@@H](O)C[C@@H](O)CC(=O)O)[C@H]21,inactive,
O=C(O)c1ccc2c(c1)nc(C(=O)NC1CCN(C3CC3)CC1)n2Cc1cc(-c2ccc(Cl)s2)on1,inactive,
NC(=O)N1c2ccccc2C=Cc2ccccc21,inactive,
